Assay [1] in a line: Quantitative High-Throughput drug screen in 47 multiple myeloma cell lines against the NCATS MIPE library collection: Karpas620_DSMZ cell viability assay (AID 1918959). Further: nearly all actives have a fitted effect of over 30% in size. Further: potency means the concentration at half of the fitted maximal effect. The procedure, abridged:
(§1)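 Luminescent ATP measurement with CellTiter-Glo gives viability, scaled between DMSO-only wells (100%) and media-only wells (0%). Cells, 500 per well, faced library compounds for 48 hours at 37C.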

A short description of assay [2]: Quantitative High-Throughput drug screen in 47 multiple myeloma cell lines against the NCATS MIPE library collection: KMM1_JCRB cell viability assay (AID 1918960). Further: nearly all actives have a fitted effect of over 30% in size. Further: potency means the concentration at half of the fitted maximal effect. The procedure, abridged: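 Myeloma cells at 500 per well in 1536-well format treated with MIPE 4.0 library by pin transfer for 48 h at 37C, 5% CO2. Viability from ATP luminescence (CellTiter-Glo), normalized to DMSO (100%) and media-only (0%) wells.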

A short description of assay [3]: Quantitative High-Throughput drug screen in 47 multiple myeloma cell lines against the NCATS MIPE library collection: JIM3_ECACC cell viability assay (AID 1918963; further: nearly all actives have a fitted effect of over 35% in size; further: potency means the concentration at half of the fitted maximal effect). The procedure, abridged:
as §1

The nature of assay [4]: Quantitative High-Throughput drug screen in 47 multiple myeloma cell lines against the NCATS MIPE library collection: INA6_PLB cell viability assay (AID 1918965; further: nearly all actives have a fitted effect of over 55% in size; further: potency means the concentration at half of the fitted maximal effect). The procedure, abridged:
(§2)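 Steps: seed 500 cells per well; pin-transfer MIPE 4.0 library; incubate 48 h at 37C, 5% CO2, humidified; add CellTiter-Glo, 5 min room temperature; read luminescence.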

Assay [5] can be described thus: Quantitative High-Throughput drug screen in 47 multiple myeloma cell lines against the NCATS MIPE library collection: H1112_PLB cell viability assay (AID 1918967; further: nearly all actives have a fitted effect of over 30% in size; further: potency means the concentration at half of the fitted maximal effect). The method, boiled down: (§3)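 Relative luminescence from CellTiter-Glo served as the viability signal, referenced to DMSO-treated (100%) and cell-free medium (0%) controls. Treatment lasted 48 hours at 37C with 500 cells per well.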

Assay [6] is described as follows: Quantitative High-Throughput drug screen in 47 multiple myeloma cell lines against the NCATS MIPE library collection: Karpas25_ECACC cell viability assay (AID 1918968; further: nearly all actives have a fitted effect of over 35% in size; further: potency means the concentration at half of the fitted maximal effect). The method, boiled down: as §3
A short description of assay [7]: Quantitative High-Throughput drug screen in 47 multiple myeloma cell lines against the NCATS MIPE library collection: KMS12BM_JCRB cell viability assay (AID 1918971). Further: nearly all actives have a fitted effect of over 35% in size. Further: potency means the concentration at half of the fitted maximal effect. The procedure, abridged:
(§4)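 Approved and investigational drugs from MIPE 4.0 were added by pin tool to 500 cells per well. After 48 hours at 37C, ATP-based CellTiter-Glo luminescence indicated remaining viability.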

Assay [8] in a line: Quantitative High-Throughput drug screen in 47 multiple myeloma cell lines against the NCATS MIPE library collection: KMS12PE_JCRB cell viability assay (AID 1918972). Further: nearly all actives have a fitted effect of over 30% in size. Further: potency means the concentration at half of the fitted maximal effect. The method, boiled down: as §2
Assay [9] in a line: Quantitative High-Throughput drug screen in 47 multiple myeloma cell lines against the NCATS MIPE library collection: KMS20_JCRB cell viability assay (AID 1918973). Further: nearly all actives have a fitted effect of over 45% in size. Further: potency means the concentration at half of the fitted maximal effect. The method, boiled down: as §3
A short description of assay [10]: Quantitative High-Throughput drug screen in 47 multiple myeloma cell lines against the NCATS MIPE library collection: MMM1_PLB cell viability assay (AID 1918976). Further: potency means the concentration at half of the fitted maximal effect; nearly all actives have a fitted effect of over 35% in size. The method, boiled down:
(§5)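 Inhibition of viability over 48 h was scored by ATP content (CellTiter-Glo) in 500-cell wells. Zero and full viability were defined by media-only and DMSO-only wells.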

Assay [11] is described as follows: Quantitative High-Throughput drug screen in 47 multiple myeloma cell lines against the NCATS MIPE library collection: MOLP8_DSMZ cell viability assay (AID 1918977). Further: nearly all actives have a fitted effect of over 45% in size. Further: potency means the concentration at half of the fitted maximal effect. The method, boiled down: as §5
Assay [12] in a line: Quantitative High-Throughput drug screen in 47 multiple myeloma cell lines against the NCATS MIPE library collection: NCIH929_DSMZ cell viability assay (AID 1918978). Further: nearly all actives have a fitted effect of over 35% in size. Further: potency means the concentration at half of the fitted maximal effect. The procedure, abridged:
as §5

Assay [13] is described as follows: Quantitative High-Throughput drug screen in 47 multiple myeloma cell lines against the NCATS MIPE library collection: OCIMY1_PLB cell viability assay (AID 1918979). Further: nearly all actives have a fitted effect of over 35% in size. The procedure, abridged: as §5
Assay [14] is described as follows: Quantitative High-Throughput drug screen in 47 multiple myeloma cell lines against the NCATS MIPE library collection: JJN3_DSMZ cell viability assay (AID 1918966; further: nearly all actives have a fitted effect of over 50% in size; further: potency means the concentration at half of the fitted maximal effect). The method, boiled down:
as §3

The nature of assay [15]: Quantitative High-Throughput drug screen in 47 multiple myeloma cell lines against the NCATS MIPE library collection: KMS26_JCRB cell viability assay (AID 1918975). Further: nearly all actives have a fitted effect of over 45% in size. Further: potency means the concentration at half of the fitted maximal effect. The method, boiled down: as §4
The nature of assay [16]: Quantitative High-Throughput drug screen in 47 multiple myeloma cell lines against the NCATS MIPE library collection: JIM1_ECACC cell viability assay (AID 1918964; further: potency means the concentration at half of the fitted maximal effect). The procedure, abridged: as §3
A short description of assay [17]: Quantitative High-Throughput drug screen in 47 multiple myeloma cell lines against the NCATS MIPE library collection: KMS27_JCRB cell viability assay (AID 1918970). Further: nearly all actives have a fitted effect of over 30% in size. Further: potency means the concentration at half of the fitted maximal effect. The note with it: KMS27 myeloma cells, CellTiter-Glo ATP viability, 48 h; viability (% of DMSO): at 45.8 µM (top of the series). The method, boiled down:
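ATP-based viability (CellTiter-Glo luminescence) is measured in cells treated 48 h with approved and investigational drugs at 37 °C. Controls are DMSO-only wells for full viability and media-only wells for none.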

The nature of assay [18]: Quantitative High-Throughput drug screen in 47 multiple myeloma cell lines against the NCATS MIPE library collection: KMS21BM_JCRB cell viability assay (AID 1918974). Further: potency means the concentration at half of the fitted maximal effect. Particulars: ATP luminescence, 48 h; viability: at 45.8 µM (top of the series). The method, boiled down:
as §3

SMILES strings stand for the structures. Results filed as inconclusive are left out. Unmarked numbers belong to inactive results. Activity calls are given as the source filed them. The call rests on the fitted dose curve; in most records, active means well fitted curve in the direction sought with a large enough effect; inconclusive means small, poorly fitted or top-dose-only effect, or another doubt; inactive means no such curve, though single readings can be large; an effect the other way counts as inactive or inconclusive.

As to `NC(=O)c1ncn([C@@H]2O[C@H](CO)[C@@H](O)[C@@H]2O)c1O`, the Potency entry in assay [1], in assay [2], in assay [3], in [4], in assay [5] and in assay [6] was “inactive” each time. For the same compound, the Potency result in [7], in [8], in assay [9], in assay [11], in [12] and in assay [13] was “inactive” in each case. In addition, the Potency in assay [10] is 2.64 µM (active).

As to `CN[C@H](CC(C)C)C(=O)N[C@H]1C(=O)N[C@@H](CC(N)=O)C(=O)N[C@@H]2C(=O)N[C@H]3C(=O)N[C@H](C(=O)N[C@H](C(=O)O)c4cc(O)cc(O)c4-c4cc3ccc4O)[C@H](O)c3ccc(c(Cl)c3)Oc3cc2cc(c3O[C@@H]2O[C@H](CO)[C@@H](O)[C@H](O)[C@@H]2O[C@H]2C[C@](C)(N)[C@H](O)[C@H](C)O2)Oc2ccc(cc2Cl)[C@H]1O`, the Potency entry in assay [1], in assay [2], in [3], in assay [14], in assay [5] and in assay [8] was “inactive” each time. Also, the Potency entry in [15], in assay [11] and in [12] was “inactive” throughout.

`O=C(O)CCCCCC(=O)NN=C1CCCC1`: the Potency entry in [1], in [2], in assay [3], in assay [16], in assay [4] and in [6] was “inactive” each time. The Potency entry in [17], in [8], in assay [15], in assay [11] and in assay [13] was “inactive” throughout.

Consider `CC1(C)CC(O)CC(C)(C)N1[O]`, for which the Potency result in [1], in assay [2], in assay [3], in assay [16], in [4] and in assay [17] was “inactive” throughout. For the same compound, the Potency result in assay [7], in assay [8], in [15], in assay [12] and in assay [13] was “inactive” each time.

Consider `CN1C(C(=O)Nc2ccccn2)=C(O)c2sc(Cl)cc2S1(=O)=O`, for which the Potency entry in assay [1], in assay [2], in assay [17], in assay [8] and in assay [13] was “inactive” each time. The Potency in [3] is 3.72 µM (active); in assay [4], 2.64 µM (active); in assay [14], 3.72 µM (active); in assay [6], 2.64 µM (active); in assay [9], 2.09 µM (active); in assay [15], 14.8 µM (active). In addition, the values for the Potency in [10] and in [12] were 20.9 µM (active) and 1.66 µM (active), respectively.

On to `Nc1cccc2c1C(=O)N(C1CCC(=O)NC1=O)C2=O` (stereo not given), for which the Potency in assay [1] was 0.0209 µM (active); in [3], 0.0935 µM (active); in [4], 4.18 µM (active); in assay [6], 8.33 µM (active). The Potency entry in [2], in assay [5], in assay [17], in assay [8], in assay [11] and in [13] was “inactive” in each case.

With `O=C1c2c(O)cccc2[C@@H]([C@@H]2O[C@H](CO)[C@@H](O)[C@H](O)[C@H]2O)c2cc(CO)cc(O)c21`, the Potency result in assay [1], in [2], in [3], in assay [4], in assay [5] and in assay [6] was “inactive” throughout. For the same compound, the Potency entry in [17], in assay [7], in assay [8], in [9], in [15] and in [11] was “inactive” throughout. Besides, the Potency entry in assay [12] was “inactive”.

`CCc1ccc(C(=O)Nc2cc(CN3CCN(C)CC3)cc(C(F)(F)F)c2)cc1C#Cc1cnc2ccnn2c1`: the Potency in [1] was 5.26 µM (active); in assay [2] it was 6.62 µM (active); in [3], 7.43 µM (active); in [4], 4.69 µM (active); in assay [14], 20.9 µM (active); in assay [5], 2.64 µM (active). Also, the Potency in [6] is 8.33 µM (active); in assay [17], 5.9 µM (active); in assay [7] it was 14.8 µM (active); in [8], 5.26 µM (active); in assay [9], 3.72 µM (active); in assay [15] it was 16.6 µM (active). Further, the Potency in assay [10] was 23.5 µM (active); in assay [11], 18.7 µM (active); in assay [12], 10.5 µM (active).

For `Nc1nc(=O)n([C@H]2CSC(CO)O2)cc1F` (stereo not given in full), the Potency entry in assay [1], in assay [2], in assay [3], in [14], in [6] and in assay [17] was “inactive” in each case. Moreover, the Potency entry in assay [7], in [9], in assay [15] and in [12] was “inactive” each time.

As for `Cc1ccc(O)c(C(CCN(C(C)C)C(C)C)c2ccccc2)c1` (stereo not given), the Potency entry in assay [1], in [2], in assay [3], in assay [14], in assay [5] and in assay [6] was “inactive” throughout. For the same compound, the Potency result in assay [7], in assay [8], in assay [12] and in assay [13] was “inactive” throughout. In addition, the Potency in [18] was 9.35 µM (active).

As for `C[C@@]12C[C@@]3(O)O[C@@H](O1)[C@]1(COC(=O)c4ccccc4)[C@@H]3C[C@@]12O[C@@H]1O[C@H](CO)[C@@H](O)[C@H](O)[C@@H]1O`, the Potency entry in assay [1], in [2], in assay [3], in [16], in assay [5] and in assay [6] was “inactive” throughout. Further, the Potency entry in [17], in assay [15] and in [12] was “inactive” each time.

As for `Nc1ccn(C2CO[C@H](CO)O2)c(=O)n1` (stereo not given in full), the Potency result in assay [1], in assay [2], in assay [17], in assay [12] and in assay [13] was “inactive” each time. Besides, the Potency in assay [3] is 3.32 µM (active); in [7], 0.833 µM (active); in assay [10], 4.69 µM (active).

For `CC(=O)N[C@@H]1[C@H](O[C@@H]2c3ccc(c(Cl)c3)Oc3cc4cc(c3O[C@H]3O[C@H](CO)[C@@H](O)[C@H](O)[C@H]3NC(=O)CCCCCCCC(C)C)Oc3ccc(cc3Cl)C[C@H]3NC(=O)[C@H](N)c5ccc(O)c(c5)Oc5cc(O)cc(c5)[C@H](NC3=O)C(=O)N[C@H]4C(=O)N[C@H]3C(=O)N[C@@H]2C(=O)N[C@@H](C(=O)O)c2cc(O)cc(O[C@H]4O[C@H](CO)[C@@H](O)[C@H](O)[C@H]4O)c2-c2cc3ccc2O)O[C@H](CO)[C@@H](O)[C@@H]1O`, the Potency entry in assay [1], in assay [2], in assay [3], in assay [4], in [6] and in [17] was “inactive” throughout. Further, the Potency entry in [7], in assay [8], in assay [15], in assay [11] and in assay [12] was “inactive” each time.

`N#Cc1ccc(COC[C@H]2O[C@@H](n3c(NCc4ccc(Cl)c(Cl)c4)nc4c(N)ncnc43)[C@@H](O)[C@@H]2O)cc1`: the Potency in [1] was 0.418 µM (active); in assay [2] it was 5.26 µM (active); in assay [3] it was 14.8 µM (active); in [16], 3.72 µM (active); in [4] it was 7.43 µM (active); in assay [6], 23.5 µM (active). Besides, the Potency is 5.9 µM (active) in assay [7]; 3.72 µM (active) in [8]; 2.35 µM (active) in [15]; 4.69 µM (active) in assay [10]; 16.6 µM (active) in assay [11].

The record behind these values is PubChem BioAssay (NCATS).
